Shown are actives, neighbours in structure and some others; about 4.5% of the full set was active somewhere.
dFosB act-1 = mouse delta FosB homodimer activation. purified delta FosB, TAMRA-CDK5 oligo fluorescence polarization; percent of positive-control signal above neutral wells. 340,000 tested, 0.99% active. P13346. activation, % at 25 µM;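 active means mean activation above about 17%, with every replicate also reaching it, limit read from the data, passing the limit was not always enough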
GRIN3A LBD mod = modulators (binders) of human NR3A ligand-binding domain; NR3A LBD differential scanning fluorimetry, Tm shift; 0% = protein alone, 100% = glycine-bound protein; 340,000 tested, 2.5% active; Tm shift relative to glycine control, % at 25 µM;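 active means melting temperature shift of at least 10% of the positive control shift, at one fixed dose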
EBNA-1 inhibitor = blocks EBNA-1 binding to DNA; EBNA-1 DNA binding, fluorescence polarization; inhibition, % at 14.8 µM; 300,000 tested, 0.34% active; AID 1950; in the data active means inhibition above about 28%
Rpn11 inh = inhibitors of human proteasome Rpn11; AID 588493; human 26S proteasome, Ub4-pepOG fluorescence polarization; 20S core pre-blocked with epoxomicin; 360,000 tested, 0.59% active; inhibition, % at 20 µM;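 active means inhibition at 20 µM, scaled to each plate's controls, above about 33%, limit read from the data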
Target sequence (O00487 whole entry, looked up): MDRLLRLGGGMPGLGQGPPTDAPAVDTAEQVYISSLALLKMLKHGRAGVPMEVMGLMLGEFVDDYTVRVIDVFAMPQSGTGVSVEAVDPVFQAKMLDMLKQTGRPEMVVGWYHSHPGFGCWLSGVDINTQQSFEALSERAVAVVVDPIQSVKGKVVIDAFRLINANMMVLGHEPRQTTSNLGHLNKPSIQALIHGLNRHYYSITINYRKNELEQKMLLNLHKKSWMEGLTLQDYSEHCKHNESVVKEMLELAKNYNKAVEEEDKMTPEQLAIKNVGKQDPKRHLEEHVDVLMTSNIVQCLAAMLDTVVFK
ZTA DNA inh = blocks Epstein-Barr virus ZTA, an EBNA-1 counter-screen; 320,000 tested, 0.15% active; P03206; ZTA-DNA binding, fluorescence polarization; AID 2234; inhibition, % at 11 µM; in the data active means inhibition above about 33%
Target sequence (P03206 whole entry, looked up): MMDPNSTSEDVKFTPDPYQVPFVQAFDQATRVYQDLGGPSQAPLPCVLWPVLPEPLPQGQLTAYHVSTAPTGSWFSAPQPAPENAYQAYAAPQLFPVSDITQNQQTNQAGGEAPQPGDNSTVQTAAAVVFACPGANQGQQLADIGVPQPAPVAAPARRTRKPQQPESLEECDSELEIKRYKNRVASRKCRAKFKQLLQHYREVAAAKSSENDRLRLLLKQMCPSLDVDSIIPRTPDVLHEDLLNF
TPT1 inh = C. albicans TPT1 enzyme inhibition | recombinant caTPT1, FP RNA substrate dephosphorylation | inhibition, % at 5 µM | 300,000 tested, 0.81% active;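 active means inhibition above the mean of all tested compounds plus 3 SD, set per screening campaign, cut at about 24% in these data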;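 further: plate controls were DMSO alone for no effect and ferristatin control at 100 nM for full effect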
dFosB act-2 = enhances mouse delta FosB homodimer binding to DNA; 2,400 tested, under 10 active; activation, % at 24.9 µM; purified delta FosB, TAMRA-CDK5 oligo fluorescence polarization; normalised: neutral wells 0, positive control 100; shares compounds with dFosB act-1;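 active means highest replicate activation at or above 34% and every replicate reaching that threshold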;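 further: higher polarization means more probe DNA bound by delta FosB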
* = called active by the depositor; ? = inconclusive; / = no result shown.

SMILES	dFosB act-1	GRIN3A LBD mod	EBNA-1 inhibitor	Rpn11 inh	ZTA DNA inh	TPT1 inh	dFosB act-2
COc1ccc(NC(=O)NCc2ccco2)c(OC)c1	-2	0	0	2	-6	1	/
COc1cc2c(cc1OC)-c1cc3ccc(OC)c(OC)c3c[n+]1CC2	28*	-2	-3	0	4	1	-3
Cc1ccc(NC(=O)CN2C(=O)N/C(=C/c3ccc4c(c3)OCCO4)C2=O)cc1	48*	-5	-4	7	6	2	-6
CCOC(=O)c1ccc(NC(=O)CSc2nc(=O)n3cccc(C)c3n2)cc1	29*	-2	-8	-7	-6	-2	3
CNC(=O)c1sc(-c2ccccc2)nc1C	-5	2	8	-4	1	-3	/
COc1ccc2cc(OCC(=O)NNC(=O)Nc3ccc(F)cc3)ccc2c1	21*	-1	2	1	4	2	0
O=C(COc1ccc(Cl)cc1Cl)Nc1c(-c2cccs2)nc2ccccn12	119*	-6	-8	9	-5	6	2
Cc1ccc(-c2nc(NC(=O)CSc3nnc(C)s3)ns2)cc1	27*	-1	7	2	9	0	-10
O=C(CSc1ccccn1)Nc1ccc2c(c1)OCCO2	4	4	-8	-5	-9	-1	/
C/C(=N/NC(=O)CSCc1ccc(Cl)cc1)c1cccc(NC(=O)c2ccccc2)c1	38*	2	6	-3	6	2	2
N#Cc1c(Cl)cccc1Oc1ccc(S(=O)(=O)Nc2ccccc2)cc1	-8	6	5	-4	-1	1	/
COc1cc(OC)cc(C(=O)Nc2ccc(Nc3ccccc3)cc2)c1	2	0	-1	-1	2	-2	/
COc1ccc2c(c1)c(=O)c(C(=O)c1ccc(C)cc1)cn2CC(=O)Nc1ccc(F)cc1	22*	3	0	2	-14	-3	-1
Cc1cccc(C(=O)OCC(=O)c2c(C)[nH]c3ccccc23)c1O	28*	29*	/	6	-12	/	0
O=C(Nc1ccc2c(c1)OCCO2)c1ccccn1	-12	1	-5	-7	-10	0	/
CCOc1ccc(NC(=O)Cn2nnc(-c3ccccc3NC(=O)c3cccs3)n2)cc1	52*	15*	2	6	-5	-3	5
Cc1ccc(CNC(=S)Nc2ccc(NS(=O)(=O)c3ccc(C)cc3)cc2)cc1	19*	23*	/	-6	/	/	3
COc1ccc(-c2cc(=O)oc3c(C)c(OC(C)C(=O)Nc4ccc(CN5CCOCC5)cc4)ccc23)cc1 (stereo unspecified)	43*	0	-2	13	15	2	7
CN(C)S(=O)(=O)c1cccc(NC(=S)N(CCC#N)Cc2cccnc2)c1	-11	0	13	-5	6	-4	/
O=C(Cc1cccc2ccccc12)N/N=C/c1ccc(OC(=O)/C=C/c2ccco2)cc1	18*	2	6	5	-6	1	1
COc1ccc(CCNC(=O)c2cc(-c3ccc(C)c(C)c3O)n[nH]2)cc1OC	8	-3	1	-1	4	-3	/
CC(=O)Oc1cccc(N2C(=O)c3ccc(C(=O)Nc4c[nH]c(=O)[nH]c4=O)cc3C2=O)c1	20*	7	-6	4	0	-3	1
COc1cc2c3nnc(-c4ccc(F)cc4)c-3cn(Cc3ccc(C)cc3)c2cc1OC	?	-1	17	/	7	2	/
COC(=O)Nc1ccc(S(=O)(=O)NNC(=O)c2c(O)c3ccccc3n(C)c2=O)cc1	41*	-5	0	-9	3	1	0
O=C(CSc1nc(NS(=O)(=O)c2ccccc2)cc(=O)[nH]1)Nc1ccc(Cl)cc1	-5	-20	/	-3	/	/	/
SMILES	dFosB act-1	GRIN3A LBD mod	EBNA-1 inhibitor	Rpn11 inh	ZTA DNA inh	TPT1 inh	dFosB act-2
Cc1ccccc1OCC(O)CN1CCN(CCN2C(=O)c3cccc4cccc(c34)C2=O)CC1 (stereo unspecified)	50*	-3	-13	-5	-19	-5	0
COc1ccc(C(=O)NC(=S)Nc2ccc(CN3CCOCC3)cc2)cc1Br	-4	-8	3	-4	12	-3	/
COc1ccc(CCNC(=O)c2nnn(CC(=O)Nc3c(C)cc(C)cc3C)c2N)cc1OC	80*	1	1	1	-12	-2	3
NC(=O)c1ccsc1NC(=O)COC(=O)Cc1ccccc1Cl	-11	-5	/	-3	4	/	/
CN(C)Cc1c(C(=O)N/N=C/c2cccc3ccccc23)nnn1-c1nonc1N	-11	-7	11	-1	9	2	/
CCOc1ccc(NC(=O)c2ccc(NC(=O)Cc3n[nH]c(=O)c4ccccc34)cc2)cc1	111*	-33	9	0	3	1	-7
COc1ccc(C)cc1NC(=O)CCNC(=O)Cn1ccc2ccccc2c1=O	22*	0	4	2	3	2	3
O=C(CCN1C(=O)/C(=C/c2ccco2)SC1=S)Nc1ccc(O)cc1C(=O)O	-15	-2	/	13	/	/	/
Cc1ccc(S(=O)(=O)c2cn(CC(=O)Nc3ccccc3)c3ccc(F)cc3c2=O)cc1	30*	-3	-11	3	0	-3	2
COc1ccc2nc(N(CCN(C)C)C(=O)/C=C/c3cccs3)sc2c1	42*	0	8	2	10	3	-8
c1ccc2c(-c3cc(C4CCNCC4)[nH]n3)cccc2c1	7	-6	-5	-5	0	4	/
O=C1COc2ccc(C(=O)COC(=O)c3sc4ccccc4c3Cl)cc2N1	94*	0	13	-1	-3	-2	5
COc1ccc(-n2cc(-c3ccc(Cl)cc3)[nH]c2=S)cc1	8	2	7	-11	9	2	/
COc1ccccc1N1CCN(C(=O)CSc2ncccc2-c2nc3ccccc3[nH]2)CC1	-17	-1	0	31	0	13	/
O=C1CSC(c2ccccc2)N1Cc1ccccc1 (stereo unspecified)	-1	/	-5	-4	-8	-1	/
CCOC(=O)N1CCN(C(=O)CCC(=O)c2ccc(OCC)cc2)CC1	2	1	6	-3	-7	-1	/
COc1ccc(CCn2c(SCC(=O)Nc3cc(C)on3)nc3ccsc3c2=O)cc1OC	23*	-2	-2	6	-3	1	4
COc1cc(C2c3cc4c(cc3C3OC(=O)C2C3CO)OCO4)cc(OC)c1OC (stereo unspecified)	/	/	/	-2	/	/	/
O=C(COc1ccccc1)N/N=C/c1ccc([N+](=O)[O-])o1	0	-3	-6	-2	0	1	/
O=S1(=O)N=C(Nc2ccc(S(=O)(=O)N3CCCCC3)cc2)c2ccccc21	47*	-3	-2	0	4	-1	0
CCOc1ccc(N2C(=O)/C(=C\c3ccccc3OC)S(=O)(=O)C2c2cccc([N+](=O)[O-])c2)cc1 (stereo unspecified)	-8	-3	2	-2	-8	1	/
